tested on: Human papillomavirus type 1a protein E7 (residues 44-93); assay: small molecules binding HPV E7 44-93 – biochemical, small-molecule microarray, residues 44-93, 635 nm fluorescence, primary screen (AID 1108); conditions: fluorescence 635 nm, higher = more signal;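 also: E7 fragment applied at 1 µg/mL in TBST for 1 h at 4 C; score combines spot fluorescence with its signal to noise ratio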

Compared with `CCN(CC)c1ccc(N2CC=CC34O[C@@H]5C=CCOC(=O)[C@@H]5[C@H]3C(=O)N(CCO)[C@@H]4C2=O)cc1` (stereo not given in full), `NC(=O)N1C(=O)C2C(C1=O)C1C=C(CCCO)C2C(c2ccc(CN3CCCC3)cc2)N1Cc1cccc(OC(F)(F)F)c1` (stereo not given) is higher in composite z-score: -0.73 for the first, 0.433 for the second.

Going from `CCOC(=O)C1=CC[C@@H](c2ccccc2)N(S(=O)(=O)C[Si](C)(C)C)[C@H]1c1ccccc1` to `CCC[C@@H]1C=C(C(=O)OCC)[C@H](c2ccccc2)N1S(=O)(=O)c1ccc(C)cc1`, the composite z-score falls from 1.38 to 1.04.

Going from `CN(C)CCCC[C@@H]1NC(=O)[C@@H]2C[C@H](C(=O)NCc3ccc(F)cc3)[C@H](c3ccc(O)cc3)N2C1=O` to `CN(C)CCCC[C@@H]1NC(=O)[C@H]2C[C@@H](C(=O)NCc3ccc(F)cc3)[C@@H](c3ccc(O)cc3)N2C1=O`, the composite z-score falls from 0.16 to -0.247.

Going from `C=CCOC(=O)[C@H]1[C@@H]2C(=O)O[C@@H](c3ccccc3)[C@@H](c3ccccc3)N2[C@@H](c2ccc(OCCOC(=O)[C@@H]3C[C@@H]4C(=O)N[C@@H](CC(C)C)C(=O)N4[C@@H]3c3ccc(O)cc3)cc2)[C@]12C(=O)Nc1ccc(I)cc12` to `COc1ccc(C#Cc2ccc3c(c2)[C@]2(C(=O)N3)[C@H](C(=O)Nc3nc4ccccc4s3)[C@H]3C(=O)O[C@H](c4ccccc4)[C@H](c4ccccc4)N3[C@@H]2c2ccc(OCCO)cc2)cc1`, the composite z-score falls from 1.37 to 0.801.

Compared with `COCCCNC(=O)[C@@H]1c2ccccc2C(=O)N(C2CCCCC2)[C@H]1c1ccc(CO)cc1`, `CC(C)CNC(=O)[C@@H]1c2ccccc2C(=O)N(C(C)C)[C@H]1c1ccc(CO)cc1` is higher in composite z-score: -0.093 for the first, -0.043 for the second.

Going from `C=CCC(OC(C)=O)[C@@H]1[C@@H](N(Cc2ccc(-c3cccc(C(F)(F)F)c3)o2)C(=O)c2cccc3ccccc23)c2cc(OCCCO)ccc2N1C(=O)c1ccc2ccccc2n1` (stereo not given in full) to `C=CCC(OC(C)=O)[C@@H]1[C@@H](N(Cc2ccc(-c3cccc(C(F)(F)F)c3)o2)C(=O)c2cccc3ccccc23)c2cc(OCCCO)ccc2N1C(=O)c1ccc2ccccc2c1` (stereo not given in full), the composite z-score falls from -0.193 to -0.423.

Going from `C[N+](C)(C)CCCC[C@@H]1NC(=O)[C@H]2C[C@@H](C(=O)NCCCCCNC(=O)CS)[C@@H](c3ccc(O)cc3)N2C1=O` to `CCOC(=O)C[C@H]1[C@H](OC(=O)c2ccc(-c3ccccc3)cc2)[C@@H](NC(=O)CC(C)C)c2cc(OCCCO)ccc2N1C(=O)Cc1ccc(OC)cc1`, the composite z-score falls from 0.727 to 0.157.

Compared with `C=CCC(OC(C)=O)[C@@H]1[C@@H](N(Cc2cccc3ccccc23)C(=O)c2cccc3ccccc23)c2cc(OCCCO)ccc2N1C(=O)Cc1ccc2ccccc2c1` (stereo not given in full), `CCOC(=O)C[C@H]1[C@H](OC(=O)c2ccc(C(=O)c3ccccc3)cc2)[C@@H](NC(=O)c2ccc3ccccc3c2)c2cc(OCCCO)ccc2N1C(=O)c1ccc2ccccc2n1` is higher in composite z-score: 0.281 for the first, 1.05 for the second.

Going from `COc1ccc(C(O)C2C=CC3C(=O)N(C)C(=O)C3N2Nc2ccc([N+](=O)[O-])cc2[N+](=O)[O-])cc1OCc1ccccc1` (stereo not given) to `N#Cc1ccc(C(O)C2C=CC3C(=O)NC(=O)C3N2Nc2ccccn2)cc1` (stereo not given), the composite z-score falls from 1.39 to 0.447.

Going from `COCCOC(=O)N1C(=O)[C@@]2(c3cc(C#CCC(C(=O)OC)C(=O)OC)ccc31)[C@H](C(=O)N1CCc3cc(OC)c(OC)cc3C1)[C@H]1C(=O)O[C@H](c3ccccc3)[C@H](c3ccccc3)N1[C@@H]2c1ccc(O)cc1` to `COCCOC(=O)N1C(=O)[C@@]2(c3cc(C#CCC(C(=O)OC)C(=O)OC)ccc31)[C@H](C(N)=O)[C@H]1C(=O)O[C@H](c3ccccc3)[C@H](c3ccccc3)N1[C@@H]2c1ccc(OCCO)cc1`, the composite z-score rises from 1.4 to 1.43.

Compared with `C=CCNC(=O)[C@@H]1[C@H]2C(=O)O[C@H](c3ccccc3)[C@H](c3ccccc3)N2[C@H](c2ccc(O)cc2)[C@@]12C(=O)Nc1ccc(C#CC3(O)CCCCCC3)cc12`, `COCCOC(=O)N1C(=O)[C@@]2(c3ccccc31)[C@H](C(=O)N1CCCCCCC1)[C@H]1C(=O)O[C@H](c3ccccc3)[C@H](c3ccccc3)N1[C@@H]2c1ccc(O)cc1` is higher in composite z-score: 0.754 for the first, 1.4 for the second.

Compared with `CC(C)C[C@H]1NC(=O)[C@@]23C(=O)N[C@@H](Cc4ccccc4)C2[C@H](C)[C@@]2(C)O[C@H]2C3/C=C/C/C=C\CNC(=O)[C@@H]2CCCN2C1=O` (stereo not given in full), `COC(=O)[C@@]1(Cc2ccccc2)[C@@H]2[C@@H](CC(=O)[C@H]2CC(=O)C(=O)N(C)C)CN1C(=O)c1ccccc1` is lower in composite z-score: 0.612 for the first, 0.426 for the second.

Going from `CCCC[C@@H]1C[C@H]1[C@@H](NC(=O)Cc1ccccc1)c1ccc(Cl)cc1` to `Cc1c(NC(=O)/C(C#N)=C/c2ccc(Cl)cc2)c(=O)n(-c2ccccc2)n1C`, the composite z-score falls from 1.37 to -0.648.

First: O=C1NC(=O)C2C1C=CC(C(O)c1ccc(F)cc1)N2Nc1ccccn1 (stereo not given)
Second: COc1ccc([Si](C)(C)[C@H]2[C@H](CCn3cc([C@H](O)c4ccccc4)nn3)O[C@@]3(C(=O)N(C)c4c(Br)cc(C)cc43)[C@@H]2C)cc1
The composite z-score of the first is higher: 0.164 for the first, -0.0087 for the second.

Going from `COc1ccc([Si](C)(C)[C@H]2[C@H](CC(=O)N3Cc4ccccc4C[C@H]3CO)O[C@@]3(C(=O)N(Cc4cccc(N5C(=O)c6cccc7cccc5c67)c4)c4ccccc43)[C@@H]2C)cc1` to `O=C1c2ccccc2[C@](Cc2ccccc2I)(C(=O)O)[C@H](c2ccc(CO)cc2)N1Cc1ccccc1`, the composite z-score falls from 1.19 to 1.17.

Compared with `COC(=O)[C@]1(CO)N=C(c2ccc(OCCCO)cc2)O[C@@H]1c1ccccc1CN=[N+]=[N-]`, `C=CC[C@@]1(C(=O)O)N=C(c2ccc(OCCCO)cc2)O[C@@H]1c1ccccc1CN=[N+]=[N-]` is higher in composite z-score: -0.0942 for the first, 0.895 for the second.

Compared with `COCCOC(=O)N1C(=O)[C@@]2(c3cc(C#CCC(C(=O)OC)C(=O)OC)ccc31)[C@H](c1ccc(OCCO)cc1)N1[C@H](c3ccccc3)[C@H](c3ccccc3)OC(=O)[C@H]1[C@@H]2C(=O)N1CCCCCCC1`, `COC(=O)[C@@]1(Cc2ccccc2)[C@H]2c3cc(C(=O)N4CCCC4)n(Cc4ccc(C(F)(F)F)nc4)c3C[C@H]2CN1C(=O)c1ccccc1` is higher in composite z-score: 1.21 for the first, 1.46 for the second.

Molecule `CC1(C)OC[C@@]23C=C(Br)[C@@H](C[C@H]12)[C@@]1(CO1)C3=O` has a composite z-score of 0.223.

— PubChem BioAssay
